Data on eight compounds can be found in paper PMC5540273 (PLoS ONE, 2017).

Some results are limits rather than exact numbers.
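Note: kd values determined as follow-up on hits from a single-replicate KINOMEscan panel screen.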

In one experiment the test system is TNNI3K.
`Nc1ncnc2c1ncn2-c1cccc(F)c1` [SKF-97560]: the dissociation constant (Kd) is over 10000 nM.

`Nc1nc(-c2ccccc2F)c(-c2ccnc3ccccc23)s1` [GW560459] registered an equilibrium dissociation constant (Kd) of over 10000 nM.

Consider `COc1ccc(Nc2nccc(N3CCC(NS(=O)(=O)c4ccc(NC(C)=O)cc4)C3)n2)cc1` (stereo not shown) [GSK1379729], for which the equilibrium dissociation constant (Kd) is over 10000 nM.

For the next experiment, the system named is TYK2(JH1domain-catalytic).
In turn, `COc1cccc(-n2cnc3c(N)ncnc32)c1` [SKF-97416] displayed a dissociation constant (Kd) of over 10000 nM.

Regarding `COc1cc(Nc2nccc(N3CCC(NC(=O)C4COc5ccccc5O4)C3)n2)cc(OC)c1OC` (stereo not shown) [GSK1379761], the Kd was determined as 1500 nM.

For the compound `COc1ccc(Nc2nccc(N3CCC(NS(=O)(=O)c4ccc(NC(C)=O)cc4)C3)n2)cc1` (stereo not shown) [GSK1379729], the equilibrium dissociation constant (Kd) was 86 nM.

A further experiment deals with T1, VPS34.
T1 construct: gene PIK3C3
In the case of `O=c1cc(N2CCOCC2)nc2n(Cc3ccc(F)c(Cl)c3)ccn12` [GSK2297099], the dissociation constant (Kd) turned out to be 15 nM.

In turn, `Cc1ccccc1COc1cc(-n2cnc3cc(Cl)ccc32)sc1C(N)=O` [GW813349] registered a Kd of over 10000 nM.

`Cc1nn2c(=O)cc(N3CCOCC3)nc2n1Cc1cccc(Cl)c1Cl` [GSK2342769] returned a dissociation constant (Kd) of 0.43 nM.

Compound `COc1ccc(Nc2nccc(N3CCC(NS(=O)(=O)c4ccc(NC(C)=O)cc4)C3)n2)cc1` (stereo not shown) [GSK1379729] returned a dissociation constant (Kd) of 97 nM.

Broadly, the Kd is a measure of binding affinity in units of concentration.
